# The source made the active and inactive calls.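 How the source made its calls: active means Her2 level under about 52% in both replicate screens, with viability over 70% of control (limit read from the data); inconclusive means Her2 under the limit in one screen only, or viability under 70%; inactive means Her2 level above the set limit.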
# Tested on: not listed separately
# Experiment: Her2 expression decrease, cell viability multiplex – SKBR3 breast tumor cells, AlphaScreen, ATP viability, primary screen (AID 461);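 on viability: percent of carrier control wells set as 100% viability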
# Conditions: SKBR3 Her2 protein level, 18-24 h, measured here: SKBR3 viability, ATP luminescence, at 10 µM
row,Compound,viability
1,CCC(c1nnnn1CCOC)N(Cc1ccc(C)cc1)Cc1cc2cc(OC)ccc2[nH]c1=O (stereo not given),115%
2,COc1ccccc1-c1nnc(SCc2ccccn2)n1C,94%
3,CCCCOCCCNC(=O)c1ccccc1OCC,89%
4,COCCOC(=O)C1=C(C)Nc2ncnn2C1c1ccc(F)cc1 (stereo not given),90%
5,CCCCOc1ccc(C(=O)Nn2cnnc2)cc1,95.5%
6,O=C(CNS(=O)(=O)c1ccc(Br)s1)N1CCN(c2ncccn2)CC1,98.5%
7,CCN(CC)CCCN(Cc1cc2cc(OC)ccc2[nH]c1=O)C(=O)Nc1ccccc1,90%
8,CN(C)CCCn1c(N)c(C#N)c2nc(C#N)c(C#N)nc21,179%
9,CCOC(=O)C(C)(C)Sc1nc2c(cnn2-c2ccc(C)cc2)c(=O)[nH]1,99%
10,COC(=O)c1ccc(CSc2nnc(-c3ccncc3)o2)o1,110%
11,CC1(C)Cc2nc3oc4c(N(CCO)Cc5ccccc5)ncnc4c3cc2CO1,95.5%
12,CCCCc1n[nH]c2c1C(=O)CC(C)(C)C2,73.5%
13,CCOc1ccc(NC(=O)C2CC(=O)N(C(C)C)C2)cc1 (stereo not given),103%
14,C=C(C)CSc1nnc(-c2cccc(S(=O)(=O)N(C)C)c2)n1-c1cc(OC)ccc1OC,75%
15,N#Cc1c(NC(=O)c2ccc(Br)o2)n(-c2ccccc2)c2nc3ccccc3nc12,86.5%
16,CCCC(=O)Nc1cc(C)c(NC(=O)c2ccccn2)cn1,90.5%
17,CCOC(=O)c1sc2ncn(/N=C/N(C)C)c(=O)c2c1C,98%
18,O=C(c1ccco1)N1CCN(C(=O)c2cc3c(s2)-c2ccccc2OC3)CC1,91%
19,Cn1c(-c2ccccc2)c(CCO)c2ccccc21,97%
20,CC(C)(C)OC(=O)N1CCCC1C(=O)N1CCc2ccccc21 (stereo not given),95.5%

row,Compound,viability
1,Fc1ccc(C(c2nnnn2Cc2ccco2)N2CCN(C3CCCCC3)CC2)cc1 (stereo not given),67%
2,Cc1c(C(=O)NCc2cccnc2)oc2ccc(S(=O)(=O)N3CCCCC3)cc12,71.5%
3,COc1ccc(-c2cc(C(=O)NCCc3ccccc3)no2)cc1OC,102%
4,O=C(NCc1ccccc1)C1CCN(S(=O)(=O)N2CCCCCC2)CC1,85%
5,CC1(C)CC(=O)C(CC2=C(O)CC(C)(C)CC2=O)=C(O)C1,95%
6,Cn1c(=O)c2c(nc(SCC(=O)NCc3ccco3)n2C)n(C)c1=O,116%
7,COc1ccc(-c2noc(-c3cc(Cl)ccc3Cl)n2)cc1OC,122%
8,CCn1c(=O)cc(SCC(=O)NCCN2CCN(Cc3ccccc3)CC2)c2ccccc21,89%
9,CC(=O)Nc1cccc(NC(=O)c2oc3ccccc3c2C)c1,81.5%
10,CN1CCN(c2oc(COc3ccc(-c4ccccc4)cc3)nc2C#N)CC1,83.5%
11,Clc1ccc2nc(N3CCCCC3)[nH]c2c1,90.5%
12,CN1CCc2nc(SCC(=O)Nc3ccc(F)cc3)c(C#N)cc2C1,90.5%
13,CCCCC(=O)NCCc1ccc(S(N)(=O)=O)cc1,104%
14,Cc1onc(-c2c(Cl)cccc2Cl)c1C(=O)N1CCc2ccccc21,97%
15,Cc1ccc(S(=O)(=O)NCCCCC(NC(=O)OC(C)(C)C)C(=O)O)cc1 (stereo not given) (tested in a mixture with another compound),91.5%
16,N#CC1=C(N)SC(N)=C(C#N)C1c1ccc(C(F)(F)F)cc1,90%
17,C=Cn1c(C(=O)O)cc(CC)c1-c1ccccc1,96%
18,Cc1nc2cccc(C(=O)NC3CCCCC3)c2o1,100%
19,O=C(CCn1nc(-c2ccc(Cl)cc2)ccc1=O)N1CCN(c2ccccn2)CC1,96.5%
20,COc1ccc(-c2nnc(SCC#N)o2)cc1,104%

# Biological target: Receptor tyrosine-protein kinase erbB-2 (Homo sapiens) (UniProt P04626)
# Experiment: as above
# Conditions: 18-24 h, at 10 µM, stronger effect = lower value
# Sequence of Receptor tyrosine-protein kinase erbB-2 (Homo sapiens) (P04626 whole entry, looked up): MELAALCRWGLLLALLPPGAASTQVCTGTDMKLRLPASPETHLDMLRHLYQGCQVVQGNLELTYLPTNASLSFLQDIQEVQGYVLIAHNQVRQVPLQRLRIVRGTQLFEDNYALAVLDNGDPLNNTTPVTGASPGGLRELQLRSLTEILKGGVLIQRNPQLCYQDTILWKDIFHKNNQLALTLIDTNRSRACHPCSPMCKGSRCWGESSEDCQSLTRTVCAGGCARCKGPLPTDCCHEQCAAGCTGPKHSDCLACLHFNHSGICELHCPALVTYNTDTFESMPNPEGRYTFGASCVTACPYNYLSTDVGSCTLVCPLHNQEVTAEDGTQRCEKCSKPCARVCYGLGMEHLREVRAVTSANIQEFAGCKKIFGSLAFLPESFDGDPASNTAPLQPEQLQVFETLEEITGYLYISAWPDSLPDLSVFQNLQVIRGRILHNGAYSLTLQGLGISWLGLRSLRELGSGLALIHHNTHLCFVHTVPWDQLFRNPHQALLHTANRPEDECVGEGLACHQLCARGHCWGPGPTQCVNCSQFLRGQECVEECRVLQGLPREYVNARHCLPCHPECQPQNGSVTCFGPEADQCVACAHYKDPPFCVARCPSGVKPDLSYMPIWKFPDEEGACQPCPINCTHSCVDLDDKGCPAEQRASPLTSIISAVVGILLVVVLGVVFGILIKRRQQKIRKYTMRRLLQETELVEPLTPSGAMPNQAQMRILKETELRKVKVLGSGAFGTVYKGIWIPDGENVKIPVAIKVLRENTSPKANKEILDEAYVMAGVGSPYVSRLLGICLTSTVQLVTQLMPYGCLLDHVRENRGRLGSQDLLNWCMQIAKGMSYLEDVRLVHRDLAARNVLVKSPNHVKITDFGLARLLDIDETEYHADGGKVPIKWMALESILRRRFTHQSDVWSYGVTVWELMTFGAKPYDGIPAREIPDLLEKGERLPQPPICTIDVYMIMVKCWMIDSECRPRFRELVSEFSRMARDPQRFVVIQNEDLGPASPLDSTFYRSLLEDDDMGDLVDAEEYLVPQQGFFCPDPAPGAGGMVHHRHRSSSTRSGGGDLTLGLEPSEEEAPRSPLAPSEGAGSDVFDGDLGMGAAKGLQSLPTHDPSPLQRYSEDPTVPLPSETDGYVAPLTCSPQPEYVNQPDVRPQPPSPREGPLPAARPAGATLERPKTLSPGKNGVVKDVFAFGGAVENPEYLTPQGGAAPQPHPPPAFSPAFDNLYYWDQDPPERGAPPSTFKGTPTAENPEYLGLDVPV
row,Compound,Her2 level
1,CCC(c1nnnn1CCOC)N(Cc1ccc(C)cc1)Cc1cc2cc(OC)ccc2[nH]c1=O (stereo not given),89% (inactive)
2,COc1ccccc1-c1nnc(SCc2ccccn2)n1C,107% (inactive)
3,CCCCOCCCNC(=O)c1ccccc1OCC,88.5% (inactive)
4,COCCOC(=O)C1=C(C)Nc2ncnn2C1c1ccc(F)cc1 (stereo not given),87.5% (inactive)
5,CCCCOc1ccc(C(=O)Nn2cnnc2)cc1,87% (inactive)
6,O=C(CNS(=O)(=O)c1ccc(Br)s1)N1CCN(c2ncccn2)CC1,116% (inactive)
7,CCN(CC)CCCN(Cc1cc2cc(OC)ccc2[nH]c1=O)C(=O)Nc1ccccc1,73% (inactive)
8,CN(C)CCCn1c(N)c(C#N)c2nc(C#N)c(C#N)nc21,47.5% (active)
9,CCOC(=O)C(C)(C)Sc1nc2c(cnn2-c2ccc(C)cc2)c(=O)[nH]1,100% (inactive)
10,COC(=O)c1ccc(CSc2nnc(-c3ccncc3)o2)o1,69% (inactive)
11,CC1(C)Cc2nc3oc4c(N(CCO)Cc5ccccc5)ncnc4c3cc2CO1,86.5% (inactive)
12,CCCCc1n[nH]c2c1C(=O)CC(C)(C)C2,90.5% (inactive)
13,CCOc1ccc(NC(=O)C2CC(=O)N(C(C)C)C2)cc1 (stereo not given),82% (inactive)
14,C=C(C)CSc1nnc(-c2cccc(S(=O)(=O)N(C)C)c2)n1-c1cc(OC)ccc1OC,93.5% (inactive)
15,N#Cc1c(NC(=O)c2ccc(Br)o2)n(-c2ccccc2)c2nc3ccccc3nc12,77% (inactive)
16,CCCC(=O)Nc1cc(C)c(NC(=O)c2ccccn2)cn1,92.5% (inactive)
17,CCOC(=O)c1sc2ncn(/N=C/N(C)C)c(=O)c2c1C,97.5% (inactive)
18,O=C(c1ccco1)N1CCN(C(=O)c2cc3c(s2)-c2ccccc2OC3)CC1,113% (inactive)
19,Cn1c(-c2ccccc2)c(CCO)c2ccccc21,78.5% (inactive)
20,CC(C)(C)OC(=O)N1CCCC1C(=O)N1CCc2ccccc21 (stereo not given),86% (inactive)

row,Compound,Her2 level
1,Fc1ccc(C(c2nnnn2Cc2ccco2)N2CCN(C3CCCCC3)CC2)cc1 (stereo not given),86.5% (inactive)
2,Cc1c(C(=O)NCc2cccnc2)oc2ccc(S(=O)(=O)N3CCCCC3)cc12,89% (inactive)
3,COc1ccc(-c2cc(C(=O)NCCc3ccccc3)no2)cc1OC,85.5% (inactive)
4,O=C(NCc1ccccc1)C1CCN(S(=O)(=O)N2CCCCCC2)CC1,106% (inactive)
5,CC1(C)CC(=O)C(CC2=C(O)CC(C)(C)CC2=O)=C(O)C1,91% (inactive)
6,Cn1c(=O)c2c(nc(SCC(=O)NCc3ccco3)n2C)n(C)c1=O,98.5% (inactive)
7,COc1ccc(-c2noc(-c3cc(Cl)ccc3Cl)n2)cc1OC,78% (inactive)
8,CCn1c(=O)cc(SCC(=O)NCCN2CCN(Cc3ccccc3)CC2)c2ccccc21,89.5% (inactive)
9,CC(=O)Nc1cccc(NC(=O)c2oc3ccccc3c2C)c1,92.5% (inactive)
10,CN1CCN(c2oc(COc3ccc(-c4ccccc4)cc3)nc2C#N)CC1,72.5% (inactive)
11,Clc1ccc2nc(N3CCCCC3)[nH]c2c1,78.5% (inactive)
12,CN1CCc2nc(SCC(=O)Nc3ccc(F)cc3)c(C#N)cc2C1,91.5% (inactive)
13,CCCCC(=O)NCCc1ccc(S(N)(=O)=O)cc1,104% (inactive)
14,Cc1onc(-c2c(Cl)cccc2Cl)c1C(=O)N1CCc2ccccc21,91.5% (inactive)
15,Cc1ccc(S(=O)(=O)NCCCCC(NC(=O)OC(C)(C)C)C(=O)O)cc1 (stereo not given) (tested in a mixture with another compound),92.5% (inactive)
16,N#CC1=C(N)SC(N)=C(C#N)C1c1ccc(C(F)(F)F)cc1,104% (inactive)
17,C=Cn1c(C(=O)O)cc(CC)c1-c1ccccc1,101% (inactive)
18,Cc1nc2cccc(C(=O)NC3CCCCC3)c2o1,101% (inactive)
19,O=C(CCn1nc(-c2ccc(Cl)cc2)ccc1=O)N1CCN(c2ccccn2)CC1,92.5% (inactive)
20,COc1ccc(-c2nnc(SCC#N)o2)cc1,91.5% (inactive)
